The record followed here is PMC7862700, “An all-to-all approach to the identification of sequence-specific readers for epigenetic DNA modifications on cytosine”.

Holding throughout (assay): DAPPL (digital affinity profiling via proximity ligation, sequencing); 10 mM Tris-HCl pH 7.5, 50 mM NaCl, 1 mM DTT, 4% glycerol, room temperature, 30 min; GST-TFs on glutathione beads, 16-mer random dsDNA library, 0.1% formaldehyde crosslink after washing; high values mean tight binding
Holding throughout (details): protein: recombinant; tags: N-terminal GST; dsDNA, one strand shown

The target of one experiment is T1, ELK1 (Homo sapiens, UniProt P19419 1-428).
T1 sequence: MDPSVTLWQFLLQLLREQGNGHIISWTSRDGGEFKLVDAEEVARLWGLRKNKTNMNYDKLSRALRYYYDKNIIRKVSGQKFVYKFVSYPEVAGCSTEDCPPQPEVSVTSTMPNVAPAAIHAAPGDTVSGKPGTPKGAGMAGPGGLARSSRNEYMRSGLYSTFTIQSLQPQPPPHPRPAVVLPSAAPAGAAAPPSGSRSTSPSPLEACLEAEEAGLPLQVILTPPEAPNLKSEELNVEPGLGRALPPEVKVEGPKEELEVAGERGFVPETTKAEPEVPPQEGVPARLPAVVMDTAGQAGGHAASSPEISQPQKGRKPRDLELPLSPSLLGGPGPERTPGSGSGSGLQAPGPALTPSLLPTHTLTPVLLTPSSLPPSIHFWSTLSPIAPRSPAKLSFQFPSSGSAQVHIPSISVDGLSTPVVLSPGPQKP
The method, boiled down:
(§1)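 A tag-only sample was pooled with DNA-barcoded human transcription factors that had been expressed in yeast as GST fusions and captured on glutathione beads. The pools were incubated for 30 min at room temperature with 200 nmole of a random double-stranded 16-mer DNA library in Tris/NaCl/DTT/glycerol buffer, then washed, crosslinked with 0.1% formaldehyde, proximity-ligated (BsaI/T4 ligase, 1 h, 37 °C), PCR-amplified and sequenced on an Illumina NextSeq500. Binding signal is each hexamer's read frequency for a factor divided by its frequency for the tag-only sample.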

The next experiment concerns the target T2, GABPA (Homo sapiens, UniProt Q06546 1-454).
T2 sequence: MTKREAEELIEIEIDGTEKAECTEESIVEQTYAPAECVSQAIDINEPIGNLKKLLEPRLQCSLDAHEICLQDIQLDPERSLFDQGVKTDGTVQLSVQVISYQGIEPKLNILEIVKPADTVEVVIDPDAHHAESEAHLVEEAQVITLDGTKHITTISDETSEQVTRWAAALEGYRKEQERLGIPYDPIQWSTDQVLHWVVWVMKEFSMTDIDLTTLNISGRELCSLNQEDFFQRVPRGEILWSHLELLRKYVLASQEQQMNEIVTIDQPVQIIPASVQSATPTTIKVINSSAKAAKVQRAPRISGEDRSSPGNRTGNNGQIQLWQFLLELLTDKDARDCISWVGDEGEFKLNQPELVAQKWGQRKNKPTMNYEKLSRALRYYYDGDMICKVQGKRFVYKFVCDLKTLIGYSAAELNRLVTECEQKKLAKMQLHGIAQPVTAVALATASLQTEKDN
The method, boiled down: as §1

A further experiment addresses T3, ERG (Homo sapiens, UniProt P11308 1-479).
T3 sequence: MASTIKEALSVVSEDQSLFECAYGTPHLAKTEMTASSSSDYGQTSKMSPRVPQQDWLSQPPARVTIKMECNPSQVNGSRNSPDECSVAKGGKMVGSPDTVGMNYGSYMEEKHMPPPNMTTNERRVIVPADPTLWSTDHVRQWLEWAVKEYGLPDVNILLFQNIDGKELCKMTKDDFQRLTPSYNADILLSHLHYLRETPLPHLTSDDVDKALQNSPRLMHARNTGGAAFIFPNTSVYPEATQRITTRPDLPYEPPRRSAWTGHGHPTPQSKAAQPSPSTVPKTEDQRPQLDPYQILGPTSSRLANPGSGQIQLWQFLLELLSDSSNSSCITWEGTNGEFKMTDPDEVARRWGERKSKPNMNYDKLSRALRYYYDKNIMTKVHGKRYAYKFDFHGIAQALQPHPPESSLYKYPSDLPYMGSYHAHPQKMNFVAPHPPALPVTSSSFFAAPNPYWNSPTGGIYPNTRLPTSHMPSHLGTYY
The procedure, abridged: as §1

In a further experiment the target is ELF1 (Homo sapiens, UniProt P32519 1-619). The procedure, abridged: as §1
ELF1, sequence (P32519 whole entry): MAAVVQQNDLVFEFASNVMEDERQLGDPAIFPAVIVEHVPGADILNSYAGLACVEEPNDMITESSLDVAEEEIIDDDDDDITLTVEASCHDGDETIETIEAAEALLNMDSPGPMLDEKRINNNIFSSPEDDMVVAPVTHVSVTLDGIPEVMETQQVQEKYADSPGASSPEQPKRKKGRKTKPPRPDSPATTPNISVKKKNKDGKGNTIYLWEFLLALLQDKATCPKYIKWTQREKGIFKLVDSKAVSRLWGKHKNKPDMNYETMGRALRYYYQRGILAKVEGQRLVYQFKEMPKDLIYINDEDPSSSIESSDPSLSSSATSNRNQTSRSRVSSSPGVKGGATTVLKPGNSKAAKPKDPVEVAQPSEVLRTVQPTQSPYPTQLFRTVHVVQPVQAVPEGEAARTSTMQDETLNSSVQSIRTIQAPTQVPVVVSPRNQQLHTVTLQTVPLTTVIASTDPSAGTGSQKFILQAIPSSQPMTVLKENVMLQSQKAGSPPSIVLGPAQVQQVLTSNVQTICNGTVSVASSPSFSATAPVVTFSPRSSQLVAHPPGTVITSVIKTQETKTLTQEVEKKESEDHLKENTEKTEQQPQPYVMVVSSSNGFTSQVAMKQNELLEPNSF
The target in a further experiment is T4, EHF (Homo sapiens, UniProt Q9NZC4 1-300).
T4 sequence: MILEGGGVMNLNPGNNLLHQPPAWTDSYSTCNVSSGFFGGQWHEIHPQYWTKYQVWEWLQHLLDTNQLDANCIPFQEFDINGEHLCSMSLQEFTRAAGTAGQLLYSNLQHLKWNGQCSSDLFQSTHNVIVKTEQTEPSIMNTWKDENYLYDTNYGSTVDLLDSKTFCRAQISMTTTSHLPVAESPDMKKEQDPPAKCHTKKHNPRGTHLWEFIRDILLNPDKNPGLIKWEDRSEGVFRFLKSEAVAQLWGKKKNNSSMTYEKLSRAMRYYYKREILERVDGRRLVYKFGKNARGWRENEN
The procedure, abridged:
as §1

The target of a further experiment is SPIB (Homo sapiens, UniProt Q01892 1-262). The method, boiled down: as §1
SPIB, sequence (Q01892 whole entry): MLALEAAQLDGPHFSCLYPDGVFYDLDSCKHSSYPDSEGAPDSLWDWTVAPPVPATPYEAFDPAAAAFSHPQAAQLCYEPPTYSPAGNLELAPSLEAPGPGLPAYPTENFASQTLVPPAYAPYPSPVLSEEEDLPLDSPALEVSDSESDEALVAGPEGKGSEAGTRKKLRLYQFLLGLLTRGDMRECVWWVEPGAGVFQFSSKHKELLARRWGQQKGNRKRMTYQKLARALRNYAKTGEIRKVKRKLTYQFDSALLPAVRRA
The target of the next experiment is T5, ELK3 (Homo sapiens, UniProt P41970 1-407).
T5 sequence: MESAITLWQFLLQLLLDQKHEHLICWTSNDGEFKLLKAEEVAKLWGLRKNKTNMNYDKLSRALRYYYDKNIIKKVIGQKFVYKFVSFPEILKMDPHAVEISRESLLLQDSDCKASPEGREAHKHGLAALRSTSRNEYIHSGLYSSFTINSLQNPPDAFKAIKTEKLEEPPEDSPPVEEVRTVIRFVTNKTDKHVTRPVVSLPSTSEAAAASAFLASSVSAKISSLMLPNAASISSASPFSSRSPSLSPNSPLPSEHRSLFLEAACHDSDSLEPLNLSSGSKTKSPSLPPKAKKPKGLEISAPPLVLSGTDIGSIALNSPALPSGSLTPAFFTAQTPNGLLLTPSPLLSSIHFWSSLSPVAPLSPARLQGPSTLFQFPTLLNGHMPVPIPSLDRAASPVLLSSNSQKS
The procedure, abridged:
as §1

Another experiment has as its target ETV5 (Homo sapiens, UniProt P41161 1-510). The procedure, abridged: as §1
The next experiment deals with T6, SPIC (Homo sapiens, UniProt Q8N5J4 1-248).
T6 sequence: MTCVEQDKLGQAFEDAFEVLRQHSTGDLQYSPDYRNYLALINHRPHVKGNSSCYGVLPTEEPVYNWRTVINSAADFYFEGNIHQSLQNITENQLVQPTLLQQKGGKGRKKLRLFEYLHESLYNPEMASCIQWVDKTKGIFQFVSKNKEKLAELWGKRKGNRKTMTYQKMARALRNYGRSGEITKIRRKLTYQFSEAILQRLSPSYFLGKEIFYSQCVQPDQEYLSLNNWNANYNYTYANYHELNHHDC
The procedure, abridged: as §1

For the next experiment, the target named is ELF4 (Homo sapiens, UniProt Q99607 1-663). The procedure, abridged: as §1
ELF4, sequence (Q99607 whole entry): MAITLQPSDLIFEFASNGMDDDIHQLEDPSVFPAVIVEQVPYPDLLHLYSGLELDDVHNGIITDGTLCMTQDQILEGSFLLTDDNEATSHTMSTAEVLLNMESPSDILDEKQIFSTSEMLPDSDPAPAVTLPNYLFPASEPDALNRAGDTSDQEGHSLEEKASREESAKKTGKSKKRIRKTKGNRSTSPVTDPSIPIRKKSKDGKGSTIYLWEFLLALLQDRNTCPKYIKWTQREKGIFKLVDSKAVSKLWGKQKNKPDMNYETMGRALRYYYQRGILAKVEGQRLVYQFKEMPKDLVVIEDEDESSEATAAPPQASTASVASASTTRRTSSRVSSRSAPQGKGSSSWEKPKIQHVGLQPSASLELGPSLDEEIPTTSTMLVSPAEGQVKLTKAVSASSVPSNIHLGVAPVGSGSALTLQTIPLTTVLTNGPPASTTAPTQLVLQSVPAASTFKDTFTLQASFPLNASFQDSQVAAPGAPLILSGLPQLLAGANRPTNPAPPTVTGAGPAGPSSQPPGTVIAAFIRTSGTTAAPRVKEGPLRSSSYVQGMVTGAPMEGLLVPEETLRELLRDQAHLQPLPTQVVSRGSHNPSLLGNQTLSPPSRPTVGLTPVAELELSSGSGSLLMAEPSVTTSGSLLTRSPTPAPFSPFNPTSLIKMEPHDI
The target of another experiment is T7, ELK4 (Homo sapiens, UniProt P28324-2 1-405).
T7 sequence: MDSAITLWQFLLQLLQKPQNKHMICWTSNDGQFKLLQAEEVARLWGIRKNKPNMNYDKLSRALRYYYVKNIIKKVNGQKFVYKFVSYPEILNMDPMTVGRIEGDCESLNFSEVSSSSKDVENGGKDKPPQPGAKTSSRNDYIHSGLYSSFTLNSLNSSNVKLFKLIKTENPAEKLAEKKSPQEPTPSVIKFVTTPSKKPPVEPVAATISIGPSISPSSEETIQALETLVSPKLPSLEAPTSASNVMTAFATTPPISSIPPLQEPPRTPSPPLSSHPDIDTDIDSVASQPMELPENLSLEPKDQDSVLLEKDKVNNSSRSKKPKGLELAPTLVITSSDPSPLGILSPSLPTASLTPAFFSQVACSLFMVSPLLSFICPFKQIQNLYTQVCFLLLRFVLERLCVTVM
The method, boiled down: as §1

The next experiment has as its target T8, ELF3 (Homo sapiens, UniProt P78545 1-371).
T8 sequence: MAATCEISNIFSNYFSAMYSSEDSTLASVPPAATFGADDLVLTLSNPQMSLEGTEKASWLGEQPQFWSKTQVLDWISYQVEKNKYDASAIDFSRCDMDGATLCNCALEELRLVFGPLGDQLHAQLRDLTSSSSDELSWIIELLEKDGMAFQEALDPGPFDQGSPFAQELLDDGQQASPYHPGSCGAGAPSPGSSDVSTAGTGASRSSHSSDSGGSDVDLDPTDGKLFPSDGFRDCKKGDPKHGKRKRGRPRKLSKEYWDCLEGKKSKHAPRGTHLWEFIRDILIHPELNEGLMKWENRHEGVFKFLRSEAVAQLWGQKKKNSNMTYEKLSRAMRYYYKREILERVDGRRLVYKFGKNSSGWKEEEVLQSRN
The procedure, abridged: as §1

The target of a further experiment is ETV1 (Homo sapiens, UniProt P50549 1-477). The procedure, abridged:
as §1

In another experiment the target is T9, ERF (Homo sapiens, UniProt P50548 1-548).
T9 sequence: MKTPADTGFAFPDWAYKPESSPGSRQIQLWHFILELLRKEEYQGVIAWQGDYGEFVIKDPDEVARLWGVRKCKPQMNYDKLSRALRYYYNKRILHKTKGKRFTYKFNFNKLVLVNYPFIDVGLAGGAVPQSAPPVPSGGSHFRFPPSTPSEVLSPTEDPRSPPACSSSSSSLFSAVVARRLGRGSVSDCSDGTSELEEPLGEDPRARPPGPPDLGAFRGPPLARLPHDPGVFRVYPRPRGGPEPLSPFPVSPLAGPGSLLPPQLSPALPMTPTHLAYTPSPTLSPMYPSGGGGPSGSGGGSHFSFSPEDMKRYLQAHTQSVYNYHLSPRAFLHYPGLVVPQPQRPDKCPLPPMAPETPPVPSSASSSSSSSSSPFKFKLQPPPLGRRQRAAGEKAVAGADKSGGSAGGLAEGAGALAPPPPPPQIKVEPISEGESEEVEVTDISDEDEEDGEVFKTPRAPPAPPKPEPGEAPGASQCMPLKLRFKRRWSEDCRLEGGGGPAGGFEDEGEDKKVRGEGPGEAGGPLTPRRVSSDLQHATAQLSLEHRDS
The procedure, abridged:
as §1

The target of another experiment is T10, ETV3L (Homo sapiens, UniProt Q6ZN32 1-361).
T10 sequence: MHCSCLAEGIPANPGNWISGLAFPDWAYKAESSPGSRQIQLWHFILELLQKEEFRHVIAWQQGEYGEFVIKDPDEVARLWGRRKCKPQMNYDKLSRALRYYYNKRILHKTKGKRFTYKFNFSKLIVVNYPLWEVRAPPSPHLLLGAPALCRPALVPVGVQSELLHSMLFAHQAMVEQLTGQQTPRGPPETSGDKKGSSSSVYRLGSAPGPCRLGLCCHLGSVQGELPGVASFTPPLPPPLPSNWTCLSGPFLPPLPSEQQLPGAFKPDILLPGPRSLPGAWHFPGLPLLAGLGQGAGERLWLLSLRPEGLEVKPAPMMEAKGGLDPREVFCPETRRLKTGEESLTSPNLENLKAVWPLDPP
The procedure, abridged: as §1

Another experiment has as its target T11, SPDEF (Homo sapiens, UniProt O95238 1-335).
T11 sequence: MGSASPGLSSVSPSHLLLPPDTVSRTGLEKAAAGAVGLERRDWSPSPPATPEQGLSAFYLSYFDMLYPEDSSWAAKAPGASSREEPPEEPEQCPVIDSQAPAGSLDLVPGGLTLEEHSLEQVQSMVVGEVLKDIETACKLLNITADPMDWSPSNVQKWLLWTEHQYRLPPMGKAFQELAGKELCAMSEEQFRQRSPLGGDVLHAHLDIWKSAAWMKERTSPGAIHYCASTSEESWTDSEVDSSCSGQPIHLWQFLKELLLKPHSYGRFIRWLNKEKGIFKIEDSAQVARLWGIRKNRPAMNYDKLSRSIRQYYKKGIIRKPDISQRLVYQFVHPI
The method, boiled down:
as §1

A further experiment deals with T12, ETV3 (Homo sapiens, UniProt P41162-2 1-143).
T12 sequence: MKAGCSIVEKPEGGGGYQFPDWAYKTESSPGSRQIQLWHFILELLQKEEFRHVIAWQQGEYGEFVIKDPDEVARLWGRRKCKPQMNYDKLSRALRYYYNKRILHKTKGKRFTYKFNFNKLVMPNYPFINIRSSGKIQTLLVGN
The method, boiled down: as §1

A further experiment addresses ETV6 (Homo sapiens, UniProt P41212 1-452). The method, boiled down: as §1

ETV5, sequence (P41161 whole entry): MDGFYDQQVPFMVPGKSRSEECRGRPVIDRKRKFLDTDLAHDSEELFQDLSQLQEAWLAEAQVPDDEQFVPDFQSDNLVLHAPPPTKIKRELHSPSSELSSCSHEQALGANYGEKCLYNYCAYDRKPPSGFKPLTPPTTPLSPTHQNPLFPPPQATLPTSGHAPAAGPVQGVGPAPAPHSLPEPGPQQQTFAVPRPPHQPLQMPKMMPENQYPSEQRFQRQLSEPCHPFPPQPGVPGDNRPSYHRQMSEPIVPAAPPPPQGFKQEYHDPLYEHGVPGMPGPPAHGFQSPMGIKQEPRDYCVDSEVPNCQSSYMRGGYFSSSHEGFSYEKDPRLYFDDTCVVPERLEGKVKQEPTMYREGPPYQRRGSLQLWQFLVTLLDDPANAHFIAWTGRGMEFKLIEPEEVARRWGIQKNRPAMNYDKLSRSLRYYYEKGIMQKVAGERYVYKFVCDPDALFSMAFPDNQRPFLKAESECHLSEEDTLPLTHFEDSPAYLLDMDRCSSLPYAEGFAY
ETV1, sequence (P50549 whole entry): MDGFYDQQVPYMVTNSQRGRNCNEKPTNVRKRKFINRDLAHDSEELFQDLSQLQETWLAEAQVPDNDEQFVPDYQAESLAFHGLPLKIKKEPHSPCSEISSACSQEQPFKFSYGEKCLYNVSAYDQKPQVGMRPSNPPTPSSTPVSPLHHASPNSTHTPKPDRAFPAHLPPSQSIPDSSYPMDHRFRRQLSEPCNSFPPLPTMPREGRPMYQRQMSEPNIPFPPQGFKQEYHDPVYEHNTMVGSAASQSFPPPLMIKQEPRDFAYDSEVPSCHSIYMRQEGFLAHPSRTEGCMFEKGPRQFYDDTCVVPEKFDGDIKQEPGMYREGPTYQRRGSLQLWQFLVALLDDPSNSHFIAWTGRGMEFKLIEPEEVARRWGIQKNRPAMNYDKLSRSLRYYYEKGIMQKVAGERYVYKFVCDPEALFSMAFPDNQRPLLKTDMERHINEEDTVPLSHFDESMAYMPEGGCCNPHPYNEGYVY
ETV6, sequence (P41212 whole entry): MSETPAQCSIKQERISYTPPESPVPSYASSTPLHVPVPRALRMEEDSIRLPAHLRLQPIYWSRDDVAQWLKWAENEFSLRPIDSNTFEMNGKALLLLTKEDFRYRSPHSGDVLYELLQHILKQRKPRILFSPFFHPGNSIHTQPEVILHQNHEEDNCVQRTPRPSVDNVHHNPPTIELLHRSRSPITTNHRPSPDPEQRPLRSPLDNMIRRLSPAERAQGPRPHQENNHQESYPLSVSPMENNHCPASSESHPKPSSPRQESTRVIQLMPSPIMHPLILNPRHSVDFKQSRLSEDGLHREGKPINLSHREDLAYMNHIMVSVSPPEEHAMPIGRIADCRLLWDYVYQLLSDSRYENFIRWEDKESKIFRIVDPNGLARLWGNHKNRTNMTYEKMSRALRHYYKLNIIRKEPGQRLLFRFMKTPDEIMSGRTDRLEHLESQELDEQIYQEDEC

In the case of CGCGCC, the binding signal with ELK1 is 1.01 fold enrichment (6-mer frequency, TF over GST control); in the experiment with GABPA, 1.03 fold enrichment (6-mer frequency, TF over GST control); in the experiment with ERG it was 1.03 fold enrichment (6-mer frequency, TF over GST control); with ELF1 it was 1.06 fold enrichment (6-mer frequency, TF over GST control); with EHF, 1.05 fold enrichment (6-mer frequency, TF over GST control); with SPIB, 1 fold enrichment (6-mer frequency, TF over GST control). In addition, the binding signal was 1.05 fold enrichment (6-mer frequency, TF over GST control) with ELK3; 1.11 fold enrichment (6-mer frequency, TF over GST control) with ETV5; 1.23 fold enrichment (6-mer frequency, TF over GST control) in the experiment with SPIC; 1.05 fold enrichment (6-mer frequency, TF over GST control) with ELF4; 1.15 fold enrichment (6-mer frequency, TF over GST control) with ELK4; 1.05 fold enrichment (6-mer frequency, TF over GST control) with ELF3. Further, the binding signal in the experiment with ETV1 was 1.14 fold enrichment (6-mer frequency, TF over GST control); in the experiment with ERF, 1.1 fold enrichment (6-mer frequency, TF over GST control); in the experiment with ETV3L, 1.05 fold enrichment (6-mer frequency, TF over GST control); with SPDEF, 1.03 fold enrichment (6-mer frequency, TF over GST control); with ETV3, 1.09 fold enrichment (6-mer frequency, TF over GST control); in the experiment with ETV6, 1 fold enrichment (6-mer frequency, TF over GST control).
